Compounds without any hit were thinned out: in the full panel of roughly 83,000, 20% have a hit.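 48-hour exposure, single concentration, 96-well plates; percent growth endpoint where 0 means no net growth. Active: below 10.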 Values without a mark were called inactive. Activity calls are given as the source filed them.

In the assay the test system is NCI-H460 lung. Briefly: NCI-60 one-dose screen, 48 h (100 = growth as untreated, 0 = no growth, -100 = all killed). The settings on record: 10 µM unless noted. Here is the method: Growth inhibition of the NCI-H460 human Non-Small Cell Lung tumor cell line is measured as a screen for anti-cancer activity. Cells are grown in 96 well plates and exposed to the test compound for 48 hours. Compounds are tested at a single concentration, which is 10^-5 M for most compounds. The reported endpoint is percent growth (GI% or GIPRCNT), where numbers from 0 - 100% represent growth inhibition, and numbers from -100% - 0 represent cell death. For example, a value of 40 represents 60% growth inhibition. A value of 0 means no net growth occurred over the course of the experiment. A value of -40 indicates 40% of cells at the beginning of the experiment died by the end of the experiment. A value of -100 means all cells are dead at the end of the experiment.
NCI-60 Human Tumor Cell Lines Screen was performed using the standard one-dose NCI protocol, which is described in more detail at https://dtp.cancer.gov/discovery_development/nci-60/default.htm.
Compounds with GIPRCNT values below 10 were considered active. Activity score was based on GIPRCNT using the following formula: […]
Score is 0 for GIPRCNT values of 100 or above, 50 for GIPRCNT values of 0, and 100 for GIPRCNT values of -100.
With `COc1cc2c(cc1OCCCCCOc1ccc(-n3c(C)nc4ccccc4c3=O)cc1)N=C[C@@H]1CCCN1C2=O`, the growth is -31.2% (active).

Take `O=C1/C(=C\c2cccn2Cc2ccccc2)c2ccccc2N1c1c(Cl)cccc1Cl`: the growth was 42.7%.

In the case of `C=CCc1nc2ccccc2s1`, the growth is 104%.

Turning to `COc1ccc2c(c1)C(C)Cc1c(Cl)ncnc1N2C` (stereo not given), the growth is 16.6%. Next, `Cc1cc(C)c(-c2cc(O)c(-c3c(C)cc(C)cc3C)cc2O)c(C)c1`: 16.9%; `NC(=O)c1cccc(-c2ccc(S(=O)(=O)Nc3ccc4c(c3)N(C(=O)C3CC3)CCC4)cc2)c1`: 17.1%.

With `CCN(CC)c1ccc2cc(C(Nc3ccc(Br)c(C(F)(F)F)c3)c3nnnn3C(C)(C)C)c(=O)oc2c1` (stereo not given), the growth is 91.9%. As to `CC(C)C1=NOC(=O)C1=Cc1cn(-c2ccccc2)nc1-c1ccccc1`, the growth was 85.2%. As to `Cc1ccc(NCCN2CCCCC2)c2c(=O)c3ccccc3sc12`, the growth is 2.26% (active). Next, `CCCCN(CCCC)CC(O)c1ccc(OCc2ccccc2)c2ccccc12` (stereo not given): 83.1%; `CC1(C)OC2[C@@H](CNC(=O)NC(=O)NC(=O)CI)O[C@@H](n3cnc4c(NC(=O)Nc5ccccc5)ncnc43)[C@H]2O1` (stereo not given in full): 93.1%.

Turning to `C[C@H]1[C@H](C)CC[C@]2(C(=O)N3CCN(C)CC3)CC[C@]3(C)C(=CC[C@@H]4[C@@]5(C)C/C(=C/c6ccco6)C(=O)C(C)(C)[C@@H]5CC[C@]43C)[C@H]12`, the growth is 6.22% [100 µM] (active).

For the molecule `COc1cc2c(=O)[nH]c3cc([N+](=O)[O-])ccc3c2cc1[N+](=O)[O-]`, the growth is 14%. Next, `CC1(C)C(=O)/C(=C\c2ccco2)C[C@]2(C)[C@H]3CC=C4[C@@H]5C[C@](C)(C(=O)O)CC[C@]5(C)CC[C@@]4(C)[C@]3(C)CC[C@@H]12`: -73.5% [100 µM] (active); `Cc1cnc(N)nc1OCC(C)(C)CNC(=O)c1cccc(-c2ccc(S(=O)(=O)Nc3ccc4c(c3)N(C(=O)C3CC3)CCC4)cc2)c1`: 53.9%; `N#C/C(=C(/O)CCCO)c1nc2ccccc2c(=O)[nH]1`: 111%.

`COc1ccc(NC(=O)Nc2ccc(-c3cccnc3)cc2N2CCC(CO)CC2)cc1`: the growth was 60.1%. Turning to `C[n+]1c(-c2ccccc2)c2cc(N)ccc2c2ccccc21`, the growth is 28.4%. Next, `COc1cc(NCc2ccccc2O)c2ncccc2c1`: 97.3%; `Cc1cc(N2CCCCCC2)nc(N2CCN(CC(=O)Nc3ccc4c(ccn4Cc4ccccc4)c3)CC2)n1`: 36.7%. With `O=C(NNc1ccc(-c2ccccc2)nn1)c1ccc(F)cc1` the figure was 99.1%.

For the molecule `Cc1cccc(C[C@H](NC(=O)Nc2ccc(Cl)cc2F)C(=O)N[C@@H]2C(=O)N3C[C@H](O)C[C@H]3C(=O)N3CCN(C)C[C@H]3C(=O)N[C@@H](C)C(=O)N3C[C@H](C)C[C@H]3C(=O)O[C@H]2C)c1`, the growth is 27.7%. Consider `CCOc1ccc2sc(NS(=O)(=O)c3ccc(N)cc3)nc2c1`, for which the growth is 104%. As to `C=C(C)[C@@H]1CC[C@]2(C)[C@H](CC=C3[C@@H]4[C@@H](C)[C@H](C)CC[C@]4(C(N)=O)CC[C@]32C)[C@@]1(C)CCC#N`, the growth is -38.4% [100 µM] (active).

For `Cc1nc(-c2ccccc2)sc1CC#N`, the growth was 103%. Next, `CCOc1cc(/C=N\NC(=O)N/N=C/c2ccc(O)c(OCC)c2)ccc1O`: 11.8%; `COc1cc(OC)c(/C=C/C(=O)c2c(N)cc(OC)cc2OC)c(OC)c1`: 2.53% (active); `C[n+]1c2ccccc2nc2c(N)cc(N)cc21`: 86.6%.

On to `COc1cc(C(=O)/C=C/c2c(-c3ccc(F)cc3)nc3sccn23)cc(OC)c1OC`, for which the growth was -1.39% (active). For `CC1Cc2c(Cl)ncnc2N(C)c2ccccc21` (stereo not given), the growth is 21.2%. Take `Cc1cccc(/C=C2\N=C(c3ccccc3)N(c3ccc(S(N)(=O)=O)cc3)C2=O)c1`: the growth is 93.2%. In the case of `CCn1cc(-c2ccnc(NCCNS(=O)(=O)c3cccc4ccccc34)c2)c(-c2cccc(O)c2)n1`, the growth is 102%. Next, `Cn1ncc2c(Nc3ccc(O)cc3)nc(Cl)nc21`: 108%; `CC(=O)OC[C@]12CC[C@@H](C(=O)CBr)[C@@H]1[C@H]1CC[C@@H]3[C@@]4(C)CCCNC(C)(C)[C@@H]4CC[C@@]3(C)[C@]1(C)CC2`: -66.7% [100 µM] (active); `C[C@@H]1C[C@H]2C(=O)O[C@@H](C)[C@H](NC(=O)[C@H](Cc3cc(F)cc(F)c3)NC(=O)Nc3ccc(C4CC4)cc3F)C(=O)N3CCC[C@H]3C(=O)N3CCCC[C@H]3C(=O)N[C@@H](C)C(=O)N2C1`: 13.6%. On to `COc1ccc2nc3c(cc2c1)C(=O)CC(c1ccccc1)C3` (stereo not given), for which the growth is 8.79% (active).

Regarding `CC1=C/C(=C(\c2cc(C)c(O)c(C(=O)O)c2)c2c(Cl)cccc2Cl)C=C(C(=O)O)C1=O`, the growth is 104%. With `CCCCCCCCCCCCCCNC(=O)Nc1ccc(Cl)c(Cl)c1` the figure was 86.6%.

Regarding `O=C(Nc1ccc(CN2CCOCC2)c(C(F)(F)F)c1)c1nc2ccc3[nH]ncc3c2c2c1CCCC2`, the growth is 90.1%. As for `CN(C)c1ccc(N=Nc2ccc3ccccc3c2)cc1`, the growth was 87.5%.

The values above are taken from PubChem BioAssay (NCI).
